Measured values taken from ChEMBL document CHEMBL2218924, “A broad activity screen in support of a chemogenomic map for kinase signalling research and drug discovery” (Biochem J, 2013).

Columns and labels:
[1] = target: T1, Testis-specific serine/threonine-protein kinase 2 (Homo sapiens) (UniProt Q96PF2); details: at 10 µM
T1 sequence (whole entry): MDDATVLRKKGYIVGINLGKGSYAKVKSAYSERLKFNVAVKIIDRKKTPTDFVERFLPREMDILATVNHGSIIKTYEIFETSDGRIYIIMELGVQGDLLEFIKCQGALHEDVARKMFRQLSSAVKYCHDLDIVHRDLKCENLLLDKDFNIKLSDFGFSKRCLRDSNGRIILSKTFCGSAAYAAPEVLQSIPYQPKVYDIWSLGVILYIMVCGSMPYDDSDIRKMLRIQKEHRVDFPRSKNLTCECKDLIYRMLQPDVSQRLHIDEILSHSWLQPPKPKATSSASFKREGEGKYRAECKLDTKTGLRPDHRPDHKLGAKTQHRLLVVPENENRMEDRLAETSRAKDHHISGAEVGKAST

[2] = target: Angiopoietin-1 receptor (Homo sapiens) (UniProt Q02763); details: at 1 µM
[3] = target: Angiopoietin-1 receptor (Homo sapiens) (UniProt Q02763); details: at 10 µM
[4] = target: High affinity nerve growth factor receptor (Homo sapiens) (UniProt P04629); details: at 10 µM
Sequence of High affinity nerve growth factor receptor (Homo sapiens) (P04629 33-796 limits assumed): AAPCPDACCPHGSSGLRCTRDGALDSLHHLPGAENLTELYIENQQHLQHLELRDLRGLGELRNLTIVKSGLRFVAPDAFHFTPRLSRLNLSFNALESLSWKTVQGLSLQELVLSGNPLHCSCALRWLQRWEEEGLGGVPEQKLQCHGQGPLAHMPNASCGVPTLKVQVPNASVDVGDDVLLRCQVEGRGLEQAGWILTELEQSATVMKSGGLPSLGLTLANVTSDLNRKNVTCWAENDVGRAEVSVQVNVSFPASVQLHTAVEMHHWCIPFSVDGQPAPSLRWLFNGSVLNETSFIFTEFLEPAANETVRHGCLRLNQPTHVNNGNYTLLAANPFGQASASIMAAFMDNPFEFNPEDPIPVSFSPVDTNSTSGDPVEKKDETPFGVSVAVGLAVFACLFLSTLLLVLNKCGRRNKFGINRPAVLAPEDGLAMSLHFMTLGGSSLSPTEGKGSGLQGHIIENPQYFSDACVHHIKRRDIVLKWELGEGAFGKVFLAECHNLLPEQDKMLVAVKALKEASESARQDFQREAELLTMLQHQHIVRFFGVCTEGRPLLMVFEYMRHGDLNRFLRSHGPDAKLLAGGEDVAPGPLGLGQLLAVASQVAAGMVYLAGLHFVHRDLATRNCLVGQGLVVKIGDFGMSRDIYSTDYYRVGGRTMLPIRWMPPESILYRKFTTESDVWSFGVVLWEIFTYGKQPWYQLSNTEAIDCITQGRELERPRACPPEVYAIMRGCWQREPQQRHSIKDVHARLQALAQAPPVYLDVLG

[5] = target: T2, Tyrosine-protein kinase TXK (Homo sapiens) (UniProt P42681); details: at 1 µM
T2 sequence (whole entry): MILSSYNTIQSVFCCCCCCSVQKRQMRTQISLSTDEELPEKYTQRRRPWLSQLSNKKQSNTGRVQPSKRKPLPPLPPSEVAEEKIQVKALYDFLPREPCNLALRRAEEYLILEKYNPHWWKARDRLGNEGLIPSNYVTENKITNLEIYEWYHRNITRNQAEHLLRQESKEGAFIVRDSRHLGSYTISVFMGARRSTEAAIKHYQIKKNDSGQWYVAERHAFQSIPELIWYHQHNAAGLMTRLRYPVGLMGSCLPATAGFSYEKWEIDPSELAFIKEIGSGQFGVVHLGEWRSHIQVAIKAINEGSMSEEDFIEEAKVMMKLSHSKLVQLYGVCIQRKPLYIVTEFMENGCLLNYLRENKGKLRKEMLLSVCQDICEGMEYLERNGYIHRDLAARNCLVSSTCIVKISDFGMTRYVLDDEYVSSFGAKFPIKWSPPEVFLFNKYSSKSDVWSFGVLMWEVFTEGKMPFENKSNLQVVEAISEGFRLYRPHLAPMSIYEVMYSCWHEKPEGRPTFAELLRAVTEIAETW

[6] = target: Serine/threonine-protein kinase VRK2 (Homo sapiens) (UniProt Q86Y07); details: at 10 µM
Sequence of Serine/threonine-protein kinase VRK2 (Homo sapiens) (Q86Y07 whole entry): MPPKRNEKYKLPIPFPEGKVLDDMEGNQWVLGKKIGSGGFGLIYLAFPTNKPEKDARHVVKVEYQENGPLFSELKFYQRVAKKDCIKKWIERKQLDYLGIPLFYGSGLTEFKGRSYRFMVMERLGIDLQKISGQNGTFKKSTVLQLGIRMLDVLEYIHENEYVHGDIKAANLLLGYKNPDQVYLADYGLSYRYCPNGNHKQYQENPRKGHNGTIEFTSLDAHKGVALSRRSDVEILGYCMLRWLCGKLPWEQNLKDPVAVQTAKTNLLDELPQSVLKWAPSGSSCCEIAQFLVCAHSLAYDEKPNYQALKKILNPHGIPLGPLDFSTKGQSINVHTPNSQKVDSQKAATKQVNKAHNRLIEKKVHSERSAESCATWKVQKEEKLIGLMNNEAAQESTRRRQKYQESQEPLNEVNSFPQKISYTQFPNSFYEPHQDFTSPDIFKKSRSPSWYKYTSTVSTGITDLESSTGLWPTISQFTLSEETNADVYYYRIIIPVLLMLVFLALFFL

[7] = target: High affinity nerve growth factor receptor (Homo sapiens) (UniProt P04629); details: at 1 µM
[8] = target: T2, Tyrosine-protein kinase TXK (Homo sapiens); details: at 10 µM
[9] = target: T3, Serine/threonine-protein kinase ULK2 (Homo sapiens) (UniProt Q8IYT8); details: at 10 µM
T3 sequence (whole entry): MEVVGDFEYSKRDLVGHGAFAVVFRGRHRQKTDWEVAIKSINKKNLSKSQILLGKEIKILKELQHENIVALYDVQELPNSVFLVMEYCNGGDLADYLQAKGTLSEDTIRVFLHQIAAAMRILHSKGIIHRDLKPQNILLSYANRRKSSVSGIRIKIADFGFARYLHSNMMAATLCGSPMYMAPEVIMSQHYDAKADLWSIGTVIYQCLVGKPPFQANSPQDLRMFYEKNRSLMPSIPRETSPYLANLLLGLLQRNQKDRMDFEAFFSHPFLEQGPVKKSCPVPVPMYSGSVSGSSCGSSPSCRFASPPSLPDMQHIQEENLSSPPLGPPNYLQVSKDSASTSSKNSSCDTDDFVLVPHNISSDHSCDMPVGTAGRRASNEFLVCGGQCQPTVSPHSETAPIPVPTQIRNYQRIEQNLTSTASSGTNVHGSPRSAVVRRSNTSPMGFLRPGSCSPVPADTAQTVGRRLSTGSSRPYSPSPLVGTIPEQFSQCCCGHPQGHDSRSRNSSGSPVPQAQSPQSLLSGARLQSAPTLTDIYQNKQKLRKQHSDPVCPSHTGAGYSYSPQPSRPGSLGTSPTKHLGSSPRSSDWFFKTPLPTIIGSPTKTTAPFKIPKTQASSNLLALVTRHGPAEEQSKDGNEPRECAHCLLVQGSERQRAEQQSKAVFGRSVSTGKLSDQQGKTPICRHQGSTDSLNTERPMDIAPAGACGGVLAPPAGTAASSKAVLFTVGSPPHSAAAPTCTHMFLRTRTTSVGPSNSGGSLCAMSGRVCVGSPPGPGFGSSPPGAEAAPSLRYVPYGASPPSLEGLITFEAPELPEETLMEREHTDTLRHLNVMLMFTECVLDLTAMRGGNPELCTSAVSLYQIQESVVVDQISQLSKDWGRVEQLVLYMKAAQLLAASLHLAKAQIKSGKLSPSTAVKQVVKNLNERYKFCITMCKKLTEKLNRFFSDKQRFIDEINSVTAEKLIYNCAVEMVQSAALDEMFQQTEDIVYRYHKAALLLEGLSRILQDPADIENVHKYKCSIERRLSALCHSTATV

[10] = target: T4, Serine/threonine-protein kinase ULK3 (Homo sapiens) (UniProt Q6PHR2); details: at 10 µM
T4 sequence (whole entry): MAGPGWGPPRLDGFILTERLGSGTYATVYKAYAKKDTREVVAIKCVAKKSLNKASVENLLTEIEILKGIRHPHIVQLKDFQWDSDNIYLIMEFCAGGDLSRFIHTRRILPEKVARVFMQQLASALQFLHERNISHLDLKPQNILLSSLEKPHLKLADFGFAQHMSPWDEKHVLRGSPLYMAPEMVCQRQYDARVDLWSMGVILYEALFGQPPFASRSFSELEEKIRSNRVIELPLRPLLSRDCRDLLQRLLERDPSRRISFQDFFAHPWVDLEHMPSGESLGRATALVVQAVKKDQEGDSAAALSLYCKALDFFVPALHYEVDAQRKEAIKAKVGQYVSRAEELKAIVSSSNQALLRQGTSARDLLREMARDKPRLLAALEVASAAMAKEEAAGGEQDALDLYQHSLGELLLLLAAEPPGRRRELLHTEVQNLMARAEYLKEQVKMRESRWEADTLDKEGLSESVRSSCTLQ

[11] = target: T5, Tyrosine-protein kinase Tec (Homo sapiens) (UniProt P42680); details: at 1 µM
T5 sequence (whole entry): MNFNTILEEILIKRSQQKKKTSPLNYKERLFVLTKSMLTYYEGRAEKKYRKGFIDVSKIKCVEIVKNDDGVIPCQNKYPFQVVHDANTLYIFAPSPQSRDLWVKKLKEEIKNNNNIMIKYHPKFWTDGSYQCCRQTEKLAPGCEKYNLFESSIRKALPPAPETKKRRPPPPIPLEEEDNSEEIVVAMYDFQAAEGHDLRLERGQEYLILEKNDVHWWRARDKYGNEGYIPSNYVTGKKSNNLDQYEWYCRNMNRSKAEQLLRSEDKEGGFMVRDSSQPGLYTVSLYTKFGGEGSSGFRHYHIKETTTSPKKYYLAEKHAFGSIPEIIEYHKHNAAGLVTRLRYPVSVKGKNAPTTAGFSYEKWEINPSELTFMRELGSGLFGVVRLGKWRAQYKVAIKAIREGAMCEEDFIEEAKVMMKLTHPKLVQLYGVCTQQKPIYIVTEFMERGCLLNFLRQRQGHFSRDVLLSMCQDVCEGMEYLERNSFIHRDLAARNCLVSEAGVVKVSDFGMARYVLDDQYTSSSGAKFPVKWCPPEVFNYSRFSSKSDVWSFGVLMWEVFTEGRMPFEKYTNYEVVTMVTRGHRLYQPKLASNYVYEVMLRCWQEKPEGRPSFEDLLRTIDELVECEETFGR

[12] = target: T5, Tyrosine-protein kinase Tec (Homo sapiens); details: at 10 µM
[13] = target: T3, Serine/threonine-protein kinase ULK2 (Homo sapiens); details: at 1 µM
[14] = target: T4, Serine/threonine-protein kinase ULK3 (Homo sapiens); details: at 1 µM
[15] = target: BDNF/NT-3 growth factors receptor (Homo sapiens) (UniProt Q16620); details: at 1 µM
Sequence of BDNF/NT-3 growth factors receptor (Homo sapiens) (Q16620 32-822 limits assumed): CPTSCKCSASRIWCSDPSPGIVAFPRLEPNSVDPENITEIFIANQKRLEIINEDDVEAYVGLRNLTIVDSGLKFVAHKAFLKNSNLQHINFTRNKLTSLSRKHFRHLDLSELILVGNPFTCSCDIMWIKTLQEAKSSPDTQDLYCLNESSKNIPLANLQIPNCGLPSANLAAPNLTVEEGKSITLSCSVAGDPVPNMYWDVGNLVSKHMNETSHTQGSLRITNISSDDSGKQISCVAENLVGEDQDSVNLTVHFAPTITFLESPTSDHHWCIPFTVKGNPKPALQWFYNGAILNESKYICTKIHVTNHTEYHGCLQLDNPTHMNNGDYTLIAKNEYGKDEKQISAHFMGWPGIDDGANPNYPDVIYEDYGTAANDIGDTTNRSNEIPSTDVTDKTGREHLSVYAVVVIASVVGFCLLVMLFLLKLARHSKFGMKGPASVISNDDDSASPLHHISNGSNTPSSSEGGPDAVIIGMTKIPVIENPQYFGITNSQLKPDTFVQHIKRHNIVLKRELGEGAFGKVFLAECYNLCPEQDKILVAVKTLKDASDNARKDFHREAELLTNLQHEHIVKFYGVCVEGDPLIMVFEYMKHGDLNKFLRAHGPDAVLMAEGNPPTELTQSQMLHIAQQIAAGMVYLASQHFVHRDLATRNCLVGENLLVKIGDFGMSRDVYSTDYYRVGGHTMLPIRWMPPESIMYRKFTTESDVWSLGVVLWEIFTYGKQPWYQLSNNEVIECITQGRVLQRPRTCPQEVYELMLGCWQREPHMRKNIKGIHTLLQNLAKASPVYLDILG

[16] = target: BDNF/NT-3 growth factors receptor (Homo sapiens) (UniProt Q16620); details: at 10 µM
[17] = target: T6, Testis-specific serine/threonine-protein kinase 1 (Homo sapiens) (UniProt Q9BXA7); details: at 10 µM
T6 sequence (whole entry): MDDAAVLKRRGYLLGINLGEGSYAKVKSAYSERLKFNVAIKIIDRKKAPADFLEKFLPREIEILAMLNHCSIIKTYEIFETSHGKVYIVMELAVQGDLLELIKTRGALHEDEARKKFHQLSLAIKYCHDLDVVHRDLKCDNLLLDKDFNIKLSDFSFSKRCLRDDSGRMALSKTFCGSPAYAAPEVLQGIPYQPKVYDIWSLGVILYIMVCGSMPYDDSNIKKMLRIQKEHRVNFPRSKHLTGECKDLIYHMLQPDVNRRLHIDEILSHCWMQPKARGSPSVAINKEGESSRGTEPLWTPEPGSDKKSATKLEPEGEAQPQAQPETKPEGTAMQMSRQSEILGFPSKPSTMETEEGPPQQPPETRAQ

[18] = target: Serine/threonine-protein kinase VRK2 (Homo sapiens) (UniProt Q86Y07); details: at 1 µM
[19] = target: Serine/threonine-protein kinase WNK2 (Homo sapiens) (UniProt Q9Y3S1); details: at 1 µM;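 further: residual WNK2 kinase activity expressed as percent of uninhibited control, assayed in MOPS buffer at pH 7.0 containing EDTA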
Sequence of Serine/threonine-protein kinase WNK2 (Homo sapiens) (Q9Y3S1 whole entry): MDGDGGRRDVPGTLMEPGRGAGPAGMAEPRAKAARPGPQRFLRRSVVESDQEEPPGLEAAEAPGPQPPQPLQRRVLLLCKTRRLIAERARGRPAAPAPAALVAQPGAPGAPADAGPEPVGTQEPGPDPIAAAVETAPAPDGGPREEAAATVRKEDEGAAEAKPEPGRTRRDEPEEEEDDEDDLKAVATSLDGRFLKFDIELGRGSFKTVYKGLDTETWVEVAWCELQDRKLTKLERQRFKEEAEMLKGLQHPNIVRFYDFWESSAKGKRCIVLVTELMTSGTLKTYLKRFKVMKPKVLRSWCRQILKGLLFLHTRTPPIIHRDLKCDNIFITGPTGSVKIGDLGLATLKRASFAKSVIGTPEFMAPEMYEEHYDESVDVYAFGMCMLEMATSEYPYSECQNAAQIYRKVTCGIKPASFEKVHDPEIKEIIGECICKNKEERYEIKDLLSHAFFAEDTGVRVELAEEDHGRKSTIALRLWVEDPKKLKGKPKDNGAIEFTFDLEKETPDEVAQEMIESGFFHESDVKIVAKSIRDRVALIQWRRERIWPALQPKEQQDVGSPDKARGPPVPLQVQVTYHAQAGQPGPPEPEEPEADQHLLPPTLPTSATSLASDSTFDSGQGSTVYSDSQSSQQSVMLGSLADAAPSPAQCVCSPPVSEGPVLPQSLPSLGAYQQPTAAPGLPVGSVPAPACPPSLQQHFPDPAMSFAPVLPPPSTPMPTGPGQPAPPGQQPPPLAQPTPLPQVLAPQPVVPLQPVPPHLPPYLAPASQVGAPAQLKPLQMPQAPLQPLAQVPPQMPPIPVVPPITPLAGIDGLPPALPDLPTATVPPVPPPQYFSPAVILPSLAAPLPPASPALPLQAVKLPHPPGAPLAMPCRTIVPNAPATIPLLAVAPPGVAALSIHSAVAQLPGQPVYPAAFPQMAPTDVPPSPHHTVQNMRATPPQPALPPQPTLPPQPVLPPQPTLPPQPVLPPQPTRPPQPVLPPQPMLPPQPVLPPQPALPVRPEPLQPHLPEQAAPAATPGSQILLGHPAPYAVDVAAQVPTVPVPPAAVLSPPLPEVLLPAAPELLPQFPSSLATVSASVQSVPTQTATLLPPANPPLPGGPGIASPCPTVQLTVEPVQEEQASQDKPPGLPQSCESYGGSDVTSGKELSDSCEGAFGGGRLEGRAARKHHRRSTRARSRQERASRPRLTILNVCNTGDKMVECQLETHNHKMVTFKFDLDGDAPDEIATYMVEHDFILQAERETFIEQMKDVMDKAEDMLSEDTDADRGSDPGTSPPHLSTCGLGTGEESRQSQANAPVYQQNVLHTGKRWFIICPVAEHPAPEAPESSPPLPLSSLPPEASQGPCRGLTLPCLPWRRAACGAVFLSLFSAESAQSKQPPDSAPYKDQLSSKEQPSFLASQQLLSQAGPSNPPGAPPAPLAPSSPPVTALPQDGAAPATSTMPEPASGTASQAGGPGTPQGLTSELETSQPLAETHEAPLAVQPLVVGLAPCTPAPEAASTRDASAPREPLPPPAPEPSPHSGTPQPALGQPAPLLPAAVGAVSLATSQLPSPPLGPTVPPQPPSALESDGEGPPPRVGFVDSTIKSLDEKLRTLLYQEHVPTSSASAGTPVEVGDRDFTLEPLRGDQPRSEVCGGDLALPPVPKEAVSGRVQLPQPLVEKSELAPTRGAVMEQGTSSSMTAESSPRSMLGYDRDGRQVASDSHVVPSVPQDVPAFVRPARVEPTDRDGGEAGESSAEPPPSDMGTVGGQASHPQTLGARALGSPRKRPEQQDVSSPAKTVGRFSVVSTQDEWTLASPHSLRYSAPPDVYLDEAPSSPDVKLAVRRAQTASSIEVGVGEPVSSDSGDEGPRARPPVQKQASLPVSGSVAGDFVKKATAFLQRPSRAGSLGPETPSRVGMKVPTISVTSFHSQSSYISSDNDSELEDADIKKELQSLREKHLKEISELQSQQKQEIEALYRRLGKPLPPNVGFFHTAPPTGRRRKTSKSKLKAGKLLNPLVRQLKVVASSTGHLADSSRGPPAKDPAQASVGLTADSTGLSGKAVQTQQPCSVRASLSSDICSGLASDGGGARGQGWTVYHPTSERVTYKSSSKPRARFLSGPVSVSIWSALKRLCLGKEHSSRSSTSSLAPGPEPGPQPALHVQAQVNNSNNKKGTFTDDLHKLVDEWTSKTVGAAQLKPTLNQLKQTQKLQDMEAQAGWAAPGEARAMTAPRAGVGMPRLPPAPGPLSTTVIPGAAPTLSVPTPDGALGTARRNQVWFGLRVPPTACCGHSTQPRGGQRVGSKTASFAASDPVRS

Fc1ccc(-c2nc3n(c2-c2ccncc2)CCS3)cc1
residual activity [1]: 86% | residual activity [2]: 128% | residual activity [3]: 124% | residual activity [4]: 88% | residual activity [5]: 93% | residual activity [6]: 80%

Oc1cccc(-c2nc(N3CCOCC3)c3oc4ncccc4c3n2)c1
residual activity [1]: 74% | residual activity [2]: 80% | residual activity [3]: 59% | residual activity [7]: 93% | residual activity [4]: 118% | residual activity [5]: 93% | residual activity [8]: 92% | residual activity [9]: 81% | residual activity [10]: 92% | residual activity [6]: 89%

O=C1Cc2c([nH]c3ccc([N+](=O)[O-])cc23)-c2ccccc2N1
residual activity [11]: 79% | residual activity [12]: 72% | residual activity [7]: 72% | residual activity [4]: 63% | residual activity [5]: 49% | residual activity [8]: 39% | residual activity [13]: 49% | residual activity [9]: 45% | residual activity [14]: 75% | residual activity [10]: 53%

O=C1NC(=O)C(c2cn(CCCn3ccnc3)c3ccccc23)=C1Nc1ccccc1
residual activity [2]: 55% | residual activity [3]: 32% | residual activity [7]: 1% | residual activity [4]: 9% | residual activity [15]: 44% | residual activity [16]: 18%

O=C(c1cc2cc(O)ccc2[nH]1)c1cc2cc(O)ccc2[nH]1
residual activity [17]: 56% | residual activity [1]: 65% | residual activity [11]: 58% | residual activity [12]: 21% | residual activity [2]: 67% | residual activity [3]: 75% | residual activity [7]: 13% | residual activity [4]: 1% | residual activity [15]: 56% | residual activity [16]: -12% | residual activity [5]: 64% | residual activity [8]: 22% | residual activity [13]: 82% | residual activity [9]: 38% | residual activity [14]: 73% | residual activity [10]: 22% | residual activity [18]: 72% (inactive) | residual activity [6]: 37% | residual activity [19]: 83% (inactive)

N#Cc1c(NC(=O)c2cccc3ccccc23)sc2c1CCCC2
residual activity [11]: 94% | residual activity [12]: 69% | residual activity [7]: 81% | residual activity [4]: 87% | residual activity [5]: 90% | residual activity [8]: 80%

CN([C@@H](Cc1ccc(OS(=O)(=O)c2cccc3cnccc23)cc1)C(=O)N1CCN(c2ccccc2)CC1)S(=O)(=O)c1cccc2cnccc12
residual activity [3]: 72% | residual activity [15]: 79% | residual activity [16]: 50%

NC(=O)c1cccc(-c2cc(Nc3ccc(OC(F)(F)F)cc3)ncn2)c1
residual activity [4]: 65% | residual activity [14]: 100% | residual activity [10]: 93% | residual activity [19]: 124% (inactive)

COc1ccc2c(c1)c(C1=C(c3c[nH]c4ccccc34)C(=O)NC1=O)cn2CCCN(C)C
residual activity [12]: 63% | residual activity [2]: 99% | residual activity [3]: 36% | residual activity [7]: 72% | residual activity [4]: 35% | residual activity [15]: 77% | residual activity [16]: 43% | residual activity [8]: 73% | residual activity [13]: 101% | residual activity [9]: 82% | residual activity [14]: 100% | residual activity [10]: 59% | residual activity [18]: 102% (inactive) | residual activity [6]: 69% | residual activity [19]: 107% (inactive)

O=S(=O)(c1cccc2cnccc12)N1CCCNCC1
residual activity [15]: 83%

Cc1cc(C)c(/C=C2\C(=O)Nc3ccccc32)[nH]1
residual activity [17]: 75% | residual activity [11]: 100% | residual activity [2]: 74% | residual activity [3]: 82% | residual activity [7]: 1% | residual activity [4]: 0% | residual activity [15]: 40% | residual activity [16]: -7% | residual activity [5]: 103% | residual activity [18]: 98% (inactive) | residual activity [6]: 68%

N#C/C(=C\c1ccc(O)c(O)c1)C(=O)NCc1ccccc1
residual activity [2]: 89% | residual activity [3]: 71% | residual activity [7]: 64% | residual activity [4]: -1% | residual activity [16]: 102% | residual activity [8]: 86% | residual activity [9]: 85% | residual activity [10]: 86%
